From PMC7862700, “An all-to-all approach to the identification of sequence-specific readers for epigenetic DNA modifications on cytosine” come the findings set out here.

Holding throughout (test): DAPPL (digital affinity profiling via proximity ligation, sequencing); 10 mM Tris-HCl pH 7.5, 50 mM NaCl, 1 mM DTT, 4% glycerol, room temperature, 30 min; GST-TFs on glutathione beads, 16-mer random dsDNA library, 0.1% formaldehyde crosslink after washing; high values mean tight binding
Holding throughout (details): protein: recombinant; tags: N-terminal GST; dsDNA, one strand shown

Assay [1] deals with T1, ERF (Homo sapiens, UniProt P50548 1-548).
T1 sequence: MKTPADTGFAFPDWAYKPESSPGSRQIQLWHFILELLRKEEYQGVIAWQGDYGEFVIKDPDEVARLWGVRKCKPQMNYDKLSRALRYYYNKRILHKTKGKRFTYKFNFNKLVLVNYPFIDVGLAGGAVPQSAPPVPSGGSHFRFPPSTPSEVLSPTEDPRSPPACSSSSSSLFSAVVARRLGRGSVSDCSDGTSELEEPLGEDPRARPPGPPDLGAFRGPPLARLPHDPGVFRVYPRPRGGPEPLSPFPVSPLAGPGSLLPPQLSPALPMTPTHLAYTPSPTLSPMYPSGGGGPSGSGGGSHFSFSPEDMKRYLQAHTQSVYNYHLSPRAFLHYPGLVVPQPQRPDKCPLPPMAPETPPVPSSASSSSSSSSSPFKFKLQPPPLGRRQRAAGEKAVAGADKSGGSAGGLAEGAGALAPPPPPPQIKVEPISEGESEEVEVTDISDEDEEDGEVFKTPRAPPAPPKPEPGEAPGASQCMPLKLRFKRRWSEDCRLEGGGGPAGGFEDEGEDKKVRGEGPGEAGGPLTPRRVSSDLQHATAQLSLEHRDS
Summed up:
(§1)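 Pools were built from human transcription factors expressed in yeast as GST fusions, captured on glutathione beads and DNA-barcoded, along with a tag-only sample. Incubation with 200 nmole of a 16-mer random double-stranded DNA library lasted 30 min at room temperature in Tris/NaCl/DTT/glycerol buffer, and was followed by washing, 0.1% formaldehyde crosslinking, proximity ligation, PCR amplification and Illumina NextSeq500 sequencing. Binding signal is the quotient of each hexamer's read frequency for a factor and its frequency for the tag-only sample.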

Assay [2] addresses T2, ETV3L (Homo sapiens, UniProt Q6ZN32 1-361).
T2 sequence: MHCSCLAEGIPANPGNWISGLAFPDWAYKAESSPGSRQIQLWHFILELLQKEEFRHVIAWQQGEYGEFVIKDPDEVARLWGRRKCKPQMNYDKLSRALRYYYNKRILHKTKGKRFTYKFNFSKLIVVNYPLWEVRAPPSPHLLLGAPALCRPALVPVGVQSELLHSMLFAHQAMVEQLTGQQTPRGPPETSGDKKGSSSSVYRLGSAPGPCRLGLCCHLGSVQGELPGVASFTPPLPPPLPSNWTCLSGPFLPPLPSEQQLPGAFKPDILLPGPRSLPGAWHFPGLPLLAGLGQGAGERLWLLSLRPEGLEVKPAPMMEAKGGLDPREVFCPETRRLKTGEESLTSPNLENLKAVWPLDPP
Summed up:
as §1

For assay [3], the target named is T3, ETS2 (Homo sapiens, UniProt P15036 1-469).
T3 sequence: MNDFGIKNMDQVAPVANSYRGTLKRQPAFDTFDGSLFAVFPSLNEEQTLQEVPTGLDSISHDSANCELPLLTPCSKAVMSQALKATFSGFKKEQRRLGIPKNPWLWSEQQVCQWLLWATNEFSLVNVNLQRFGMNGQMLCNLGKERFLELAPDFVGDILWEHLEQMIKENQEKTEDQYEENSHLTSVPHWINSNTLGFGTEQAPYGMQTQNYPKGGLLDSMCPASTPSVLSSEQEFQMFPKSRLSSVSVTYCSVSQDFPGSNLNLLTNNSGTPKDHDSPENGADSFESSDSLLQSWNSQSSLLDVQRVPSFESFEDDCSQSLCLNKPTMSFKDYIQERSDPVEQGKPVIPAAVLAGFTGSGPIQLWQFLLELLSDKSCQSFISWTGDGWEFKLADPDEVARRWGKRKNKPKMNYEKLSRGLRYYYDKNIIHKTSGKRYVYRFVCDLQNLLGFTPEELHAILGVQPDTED
The gist of the method:
as §1

Assay [4] addresses T4, SPDEF (Homo sapiens, UniProt O95238 1-335).
T4 sequence: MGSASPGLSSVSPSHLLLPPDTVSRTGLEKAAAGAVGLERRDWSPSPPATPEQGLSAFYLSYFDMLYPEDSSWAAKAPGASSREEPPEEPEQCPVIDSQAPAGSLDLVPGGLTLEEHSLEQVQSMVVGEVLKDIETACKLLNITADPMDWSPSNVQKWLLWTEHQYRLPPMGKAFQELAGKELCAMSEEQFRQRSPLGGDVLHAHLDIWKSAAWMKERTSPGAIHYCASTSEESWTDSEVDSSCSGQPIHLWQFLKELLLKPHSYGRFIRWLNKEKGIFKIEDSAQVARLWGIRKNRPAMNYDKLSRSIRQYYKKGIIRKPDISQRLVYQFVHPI
The gist of the method: as §1

In assay [5] the target is T5, ETV7 (Homo sapiens, UniProt Q9Y603 1-341).
T5 sequence: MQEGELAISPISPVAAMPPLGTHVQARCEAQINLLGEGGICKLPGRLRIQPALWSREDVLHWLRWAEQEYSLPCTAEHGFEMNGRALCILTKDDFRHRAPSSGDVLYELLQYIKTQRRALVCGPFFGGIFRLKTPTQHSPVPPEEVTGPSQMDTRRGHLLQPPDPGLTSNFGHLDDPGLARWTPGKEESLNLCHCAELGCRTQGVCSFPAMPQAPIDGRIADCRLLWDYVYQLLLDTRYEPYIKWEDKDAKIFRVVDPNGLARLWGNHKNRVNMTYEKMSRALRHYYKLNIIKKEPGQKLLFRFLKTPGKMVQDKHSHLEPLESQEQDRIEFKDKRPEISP
Summed up:
as §1

Assay [6] deals with T6, ELF5 (Homo sapiens, UniProt Q9UKW6-2 1-255).
T6 sequence: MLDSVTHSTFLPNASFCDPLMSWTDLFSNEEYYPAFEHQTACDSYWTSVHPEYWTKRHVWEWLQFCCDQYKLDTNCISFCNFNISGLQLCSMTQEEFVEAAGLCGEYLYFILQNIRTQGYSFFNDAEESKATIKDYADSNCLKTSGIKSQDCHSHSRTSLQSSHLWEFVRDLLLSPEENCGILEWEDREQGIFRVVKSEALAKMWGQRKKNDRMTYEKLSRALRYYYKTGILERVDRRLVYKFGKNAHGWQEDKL
Summed up:
as §1

The target of assay [7] is T7, ETV3 (Homo sapiens, UniProt P41162-2 1-143).
T7 sequence: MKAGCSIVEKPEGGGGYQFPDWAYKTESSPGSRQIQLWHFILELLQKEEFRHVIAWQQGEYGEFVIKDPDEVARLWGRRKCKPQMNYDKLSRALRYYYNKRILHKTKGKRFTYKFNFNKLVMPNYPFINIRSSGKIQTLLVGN
Summed up:
as §1

Assay [8] has as its target ETV6 (Homo sapiens, UniProt P41212 1-452). Summed up: as §1

Sequence of ETV6 (P41212 whole entry): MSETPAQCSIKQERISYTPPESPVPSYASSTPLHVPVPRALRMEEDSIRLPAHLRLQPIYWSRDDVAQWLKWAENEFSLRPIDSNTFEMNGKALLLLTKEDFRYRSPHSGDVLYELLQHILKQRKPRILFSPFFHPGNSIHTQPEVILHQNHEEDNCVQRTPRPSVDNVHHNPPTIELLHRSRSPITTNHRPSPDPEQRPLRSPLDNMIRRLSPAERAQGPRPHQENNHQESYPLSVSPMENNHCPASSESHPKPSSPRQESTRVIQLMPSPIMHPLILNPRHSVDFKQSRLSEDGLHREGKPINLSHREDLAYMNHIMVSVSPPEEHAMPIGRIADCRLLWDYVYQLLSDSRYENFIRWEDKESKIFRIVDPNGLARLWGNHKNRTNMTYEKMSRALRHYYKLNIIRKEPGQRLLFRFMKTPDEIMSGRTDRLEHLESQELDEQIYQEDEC

Consider GGATGT, for which the binding signal in assay [1] was 1.41 fold enrichment (6-mer frequency, TF over GST control); in assay [2], 1.63 fold enrichment (6-mer frequency, TF over GST control); in assay [3], 1.72 fold enrichment (6-mer frequency, TF over GST control); in assay [4], 3.07 fold enrichment (6-mer frequency, TF over GST control); in assay [5] it was 1.45 fold enrichment (6-mer frequency, TF over GST control); in assay [6], 1.87 fold enrichment (6-mer frequency, TF over GST control). In addition, the binding signal in assay [7] was 1.78 fold enrichment (6-mer frequency, TF over GST control); in assay [8], 1.66 fold enrichment (6-mer frequency, TF over GST control).

Turning to CCATTC, the binding signal was 1.14 fold enrichment (6-mer frequency, TF over GST control) in assay [1]; 1.06 fold enrichment (6-mer frequency, TF over GST control) in assay [2]; 1.13 fold enrichment (6-mer frequency, TF over GST control) in assay [3]; 1.13 fold enrichment (6-mer frequency, TF over GST control) in assay [4]; 1.16 fold enrichment (6-mer frequency, TF over GST control) in assay [5]; 1.11 fold enrichment (6-mer frequency, TF over GST control) in assay [6]. Also, the binding signal in assay [7] is 1.1 fold enrichment (6-mer frequency, TF over GST control); in assay [8], 1.12 fold enrichment (6-mer frequency, TF over GST control).

For CCACGA, the binding signal in assay [1] was 1.04 fold enrichment (6-mer frequency, TF over GST control); in assay [2], 1.09 fold enrichment (6-mer frequency, TF over GST control); in assay [3], 1.08 fold enrichment (6-mer frequency, TF over GST control); in assay [4], 1.03 fold enrichment (6-mer frequency, TF over GST control); in assay [5], 1.17 fold enrichment (6-mer frequency, TF over GST control); in assay [6], 1.01 fold enrichment (6-mer frequency, TF over GST control). In addition, the binding signal in assay [7] was 1.02 fold enrichment (6-mer frequency, TF over GST control); in assay [8] it was 1.01 fold enrichment (6-mer frequency, TF over GST control).

As to CGGATA, the binding signal is 1.17 fold enrichment (6-mer frequency, TF over GST control) in assay [1]; 1.13 fold enrichment (6-mer frequency, TF over GST control) in assay [2]; 1.3 fold enrichment (6-mer frequency, TF over GST control) in assay [3]; 1.93 fold enrichment (6-mer frequency, TF over GST control) in assay [4]; 1.09 fold enrichment (6-mer frequency, TF over GST control) in assay [5]; 1.37 fold enrichment (6-mer frequency, TF over GST control) in assay [6]. In addition, the binding signal was 1.33 fold enrichment (6-mer frequency, TF over GST control) in assay [7] and 1.21 fold enrichment (6-mer frequency, TF over GST control) in assay [8].

For GTTCAA, the binding signal in assay [1] was 1.14 fold enrichment (6-mer frequency, TF over GST control); in assay [2], 1.19 fold enrichment (6-mer frequency, TF over GST control); in assay [3], 1.14 fold enrichment (6-mer frequency, TF over GST control); in assay [4] it was 1.22 fold enrichment (6-mer frequency, TF over GST control); in assay [5], 1.03 fold enrichment (6-mer frequency, TF over GST control); in assay [6], 1.12 fold enrichment (6-mer frequency, TF over GST control). The binding signal in assay [7] is 1.15 fold enrichment (6-mer frequency, TF over GST control); in assay [8] it was 1.16 fold enrichment (6-mer frequency, TF over GST control).

For TGGACA, the binding signal in assay [1] is 1.08 fold enrichment (6-mer frequency, TF over GST control); in assay [2] it was 1.06 fold enrichment (6-mer frequency, TF over GST control); in assay [3], 1.12 fold enrichment (6-mer frequency, TF over GST control); in assay [4], 1.04 fold enrichment (6-mer frequency, TF over GST control); in assay [5] it was 1.06 fold enrichment (6-mer frequency, TF over GST control); in assay [6] it was 1.02 fold enrichment (6-mer frequency, TF over GST control). Further, the binding signal in assay [7] is 1.06 fold enrichment (6-mer frequency, TF over GST control); in assay [8], 1.09 fold enrichment (6-mer frequency, TF over GST control).

On to CTTACT, for which the binding signal in assay [1] was 1.32 fold enrichment (6-mer frequency, TF over GST control); in assay [2], 1.22 fold enrichment (6-mer frequency, TF over GST control); in assay [3], 1.26 fold enrichment (6-mer frequency, TF over GST control); in assay [4] it was 1.21 fold enrichment (6-mer frequency, TF over GST control); in assay [5], 1.18 fold enrichment (6-mer frequency, TF over GST control); in assay [6], 1.3 fold enrichment (6-mer frequency, TF over GST control). The binding signal in assay [7] is 1.27 fold enrichment (6-mer frequency, TF over GST control); in assay [8] it was 1.3 fold enrichment (6-mer frequency, TF over GST control).
